# Test results as given in PubChem BioAssay (NCATS).
# Inconclusive results are not listed. Where a call stands in place of a potency, no number is given. Active and inactive are the calls of the source. Unless noted, the call rests on the fitted dose curve; in most records, active means well fitted curve in the direction sought with a large enough effect; inconclusive means small, poorly fitted or top-dose-only effect, or another doubt; inactive means no such curve, though single readings can be large; an effect the other way counts as inactive or inconclusive.
# Legend:
# [1] = Cell Viability - LYMP2-015 (AID 971); further: nearly all actives have a fitted effect of over 55% in size
# Procedure, shortened: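 AC50 values reflect Hill-model fits of ATP-based luminescence (CellTiter-Glo) from a human lymphoblastoid line, 2500 cells/well, treated 24 hr at 37 C.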
# [2] = Cell Viability - LYMP2-017 (AID 972); further: series mostly up to about 92 µM; nearly all actives have a fitted effect of over 55% in size
# Procedure, shortened: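 In this qHTS format, lymphoblastoid cells in complete medium receive test compound for a day at 37 C before ATP content is quantified by luciferase luminescence. Reported AC50 figures come from standard Hill-equation curve fitting.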
# [3] = Cell Viability - LYMP2-019 (AID 973); further: nearly all actives have a fitted effect of over 55% in size
# Procedure, shortened: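 AC50 values come from Hill-equation modelling of qHTS concentration-response curves, where viability is measured as luciferase-based ATP luminescence in the lymphoblastoid line after 24 hr compound exposure in complete culture medium.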
# [4] = Cell Viability - LYMP2-021 (AID 974);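 further: compound exposure lasts 24 hours at 37 °C; nearly all actives have a fitted effect of over 55% in size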
# Procedure, shortened: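 In qHTS format, compounds are tested against 2500 lymphoblastoid cells per well for 24 h; viable cell number is inferred from ATP-driven luciferase light, and Hill-equation fitting yields AC50 values.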
# [5] = Cell Viability - LYMP2-023 (AID 975)
# Procedure, shortened: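 In this qHTS, ATP-based luciferase luminescence (CellTiter-Glo) is quantified in human lymphoblastoid cells after 24 hr compound treatment at 37 C; tetraoctylammonium bromide serves as positive control. Concentration-response curves are Hill-fitted to give AC50.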
# [6] = Cell Viability - LYMP2-025 (AID 976); further: series mostly up to about 92 µM
# Procedure, shortened: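 Luminescent ATP readout after 24 hr treatment of a human lymphoblastoid line (LYMP2-025, 2500 cells/well, 37 C). Reagent developed 30 min at room temperature; AC50 fitted with the Hill equation.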
# [7] = Cell Viability - LYMP2-002 (AID 977);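 further: series mostly up to about 92 µM; compound exposure lasted 24 h at 37 °C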
# Procedure, shortened: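 Human lymphoblastoid cells (2500/well) in complete medium were preincubated 5 hr at 37 C, then exposed to compounds for 24 hr at 37 C. Intracellular ATP was read by CellTiter-Glo luminescence; AC50 came from Hill-equation concentration-response fits.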
# [8] = Cell Viability - LYMP2-007 (AID 979);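 further: cells exposed to compound for 24 h before reading; nearly all actives have a fitted effect of over 60% in size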
# Procedure, shortened: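 Measured via luciferase-based ATP quantitation: lymphoblastoid cells, 24 hr compound exposure at 37 C, AC50 from Hill fits.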
# [9] = Cell Viability - LYMP2-008 (AID 980); further: nearly all actives have a fitted effect of over 60% in size
# Procedure, shortened: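 Measured: ATP-dependent luminescence, proportional to viable cell number, in human lymphoblastoid cells treated 24 hr with compound in complete culture medium. Values are AC50s from Hill-equation modelling of qHTS titrations.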
# [10] = Cell Viability - LYMP2-010 (AID 981); further: nearly all actives have a fitted effect of over 55% in size
# Procedure, shortened: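 This 24 hr viability screen uses LYMP2-010 lymphoblastoid cells, quantifies ATP via luciferase luminescence, and derives AC50 from Hill fits of qHTS concentration-response data.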
# [11] = Cell Viability - LYMP2-014 (AID 983); further: series mostly up to about 92 µM; nearly all actives have a fitted effect of over 50% in size
# Procedure, shortened: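 Quantitative HTS in lymphoblastoid cells: 24 hr compound exposure, then CellTiter-Glo ATP luminescence. Positive control was tetraoctylammonium bromide, 6.4pM to 92 uM.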
# [12] = Cell Viability - LYMP2-016 (AID 984); further: nearly all actives have a fitted effect of over 55% in size
# Procedure, shortened: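 Acute toxicity in a Coriell human lymphoblastoid line is scored as loss of intracellular ATP over 24 h of treatment in complete medium. CellTiter-Glo signal is fitted across concentrations with the Hill equation to give AC50.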
# [13] = Cell Viability - LYMP2-018 (AID 985); further: nearly all actives have a fitted effect of over 50% in size
# Procedure, shortened: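 In this qHTS viability assay, cells are treated for 24 hr and cellular ATP is quantified by luciferase-based luminescence, with tetraoctylammonium bromide as positive control.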
# [14] = Cell Viability - LYMP2-020 (AID 986)
# Procedure, shortened: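 Cells at 2500 per well receive a 24 hr compound exposure at 37 C. Viability is measured as ATP-dependent luciferase luminescence, with AC50 modeled from qHTS concentration-response curves.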
# [15] = Cell Viability - LYMP2-022 (AID 987); further: nearly all actives have a fitted effect of over 55% in size
# Procedure, shortened: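 In this qHTS cytotoxicity screen, compound titrations were incubated 24 hr at 37 C with human lymphoblastoid cells in complete medium. Luciferase-based ATP luminescence provided the viability signal.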
# [16] = Cell Viability - LYMP2-024 (AID 988); further: nearly all actives have a fitted effect of over 60% in size
# Procedure, shortened: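 Cells at 2500 per well received compound for 24 hr after a 5 hr settling period. Viability was scored by CellTiter-Glo luminescence, with AC50 from Hill fits.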
# [17] = Cell Viability - LYMP2-026 (AID 989); further: nearly all actives have a fitted effect of over 50% in size
# Procedure, shortened: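 Acute toxicity screen in complete culture medium, with 24 hr compound exposure at 37 C. Viability read as cellular ATP via luciferase reaction, with tetraoctylammonium bromide (6.4pM to 92 uM) as positive control.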
# [18] = Cell Viability - LYMP1-002 - Assay at 24 hr (AID 993)
# Procedure, shortened: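 Viability was judged from intracellular ATP using a luciferase read-out, following a 24-hour compound incubation at 37 C of lymphoblastoid cells seeded at 2500 per well. Concentration-response data were fitted to the Hill equation for AC50.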
# [19] = Cell Viability - LYMP1-002 - Assay at 40 hr (AID 994); further: nearly all actives have a fitted effect of over 60% in size
# Procedure, shortened: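 Concentration-dependent ATP loss after 40 hr treatment at 37 C defined toxicity; AC50 values were obtained by fitting the standard Hill equation.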
# [20] = biological target: Estrogen receptor (Homo sapiens) (UniProt P03372); assay: qHTS assay for small molecule antagonists of estrogen receptor alpha signaling (AID 588513; active means well fitted curve in the direction sought with a large enough effect in the signal ratio, with a control signal flat, not every such curve was filed as active; the % refers to the signal ratio)
# Estrogen receptor (Homo sapiens), sequence (P03372 whole entry, looked up): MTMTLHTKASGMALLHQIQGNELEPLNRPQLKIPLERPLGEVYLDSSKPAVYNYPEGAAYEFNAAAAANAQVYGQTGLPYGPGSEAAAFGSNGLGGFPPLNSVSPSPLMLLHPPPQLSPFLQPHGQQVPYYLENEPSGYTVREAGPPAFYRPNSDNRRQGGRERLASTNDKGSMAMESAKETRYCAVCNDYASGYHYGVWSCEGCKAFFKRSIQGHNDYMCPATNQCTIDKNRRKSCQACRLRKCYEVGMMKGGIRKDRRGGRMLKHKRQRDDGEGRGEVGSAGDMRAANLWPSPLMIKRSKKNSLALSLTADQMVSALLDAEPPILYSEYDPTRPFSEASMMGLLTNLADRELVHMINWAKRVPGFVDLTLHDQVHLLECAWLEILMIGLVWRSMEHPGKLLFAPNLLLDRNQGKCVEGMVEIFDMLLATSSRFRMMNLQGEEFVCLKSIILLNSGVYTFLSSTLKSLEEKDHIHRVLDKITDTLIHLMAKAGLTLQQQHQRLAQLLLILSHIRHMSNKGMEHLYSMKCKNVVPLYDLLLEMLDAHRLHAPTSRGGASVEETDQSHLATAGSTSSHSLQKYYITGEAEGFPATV
# Procedure, shortened: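 Cells were plated at 5000/well and incubated 4 h at 37 C. Compounds were added as 1:2 dilution series, duplicates. 17-beta-estradiol (0.5nM final) was added for 18 h before CCF4 detection.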
# [21] = biological target: Androgen receptor (Homo sapiens) (UniProt P10275); assay: qHTS assay for small molecule agonists of androgen receptor signaling (AID 588515; active means well fitted curve in the direction sought with a large enough effect in the signal ratio, with a control signal flat; the % refers to the signal ratio); conditions: AR-UAS-bla HEK293, beta-lactamase ratio, agonist 16 h; stronger effect = higher value
# Androgen receptor (Homo sapiens), sequence (P10275 whole entry, looked up): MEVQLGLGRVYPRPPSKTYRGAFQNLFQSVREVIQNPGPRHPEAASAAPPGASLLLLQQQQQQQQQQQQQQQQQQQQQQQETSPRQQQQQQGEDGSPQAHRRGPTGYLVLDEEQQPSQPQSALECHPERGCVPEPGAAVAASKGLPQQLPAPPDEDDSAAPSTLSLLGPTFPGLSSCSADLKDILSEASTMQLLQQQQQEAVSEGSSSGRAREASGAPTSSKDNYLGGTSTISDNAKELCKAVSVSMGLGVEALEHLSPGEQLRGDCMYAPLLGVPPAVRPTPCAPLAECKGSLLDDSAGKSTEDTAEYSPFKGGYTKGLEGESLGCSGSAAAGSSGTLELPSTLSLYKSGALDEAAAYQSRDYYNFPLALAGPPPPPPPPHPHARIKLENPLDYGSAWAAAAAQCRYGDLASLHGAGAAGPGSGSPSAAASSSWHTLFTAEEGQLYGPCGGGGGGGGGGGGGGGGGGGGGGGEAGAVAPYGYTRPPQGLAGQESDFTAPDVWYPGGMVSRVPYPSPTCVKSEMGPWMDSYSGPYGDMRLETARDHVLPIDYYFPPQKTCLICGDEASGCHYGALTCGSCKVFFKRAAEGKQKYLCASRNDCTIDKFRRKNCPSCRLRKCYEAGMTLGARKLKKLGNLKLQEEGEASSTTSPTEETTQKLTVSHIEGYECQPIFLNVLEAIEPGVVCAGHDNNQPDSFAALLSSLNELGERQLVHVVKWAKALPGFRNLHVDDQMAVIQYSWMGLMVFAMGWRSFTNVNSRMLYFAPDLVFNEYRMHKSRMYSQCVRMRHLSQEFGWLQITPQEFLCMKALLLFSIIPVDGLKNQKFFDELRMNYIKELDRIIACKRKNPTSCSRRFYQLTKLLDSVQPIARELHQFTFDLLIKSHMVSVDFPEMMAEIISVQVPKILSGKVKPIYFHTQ
# Procedure, shortened: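 Stimulation of an AR-responsive β-lactamase reporter in GripTite HEK293 cells was measured after 16 h compound exposure at 37 °C, via CCF4 fluorescence after 2 h RT. EC50 from Hill fits, normalized to R1881 at 30 nM.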
# [22] = biological target: Androgen receptor (Homo sapiens) (UniProt P10275); assay: qHTS assay for small molecule antagonists of androgen receptor signaling (AID 588516; active means well fitted curve in the direction sought with a large enough effect in the signal ratio, with a control signal flat, not every such curve was filed as active; the % refers to the signal ratio)
# Procedure, shortened: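 Antagonist-mode qHTS: inhibition of R1881 (10 nM)-driven beta-lactamase expression in GripTite HEK 293 cells is measured after 16 h; values are Hill-derived IC50s normalized between R1881 and DMSO wells.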
# [23] = qHTS assay for small molecule antagonists of peroxisome proliferator-activated receptor delta signaling (AID 588535; active means well fitted inhibition curve with a large enough effect in the signal ratio, with a control signal flat, not every such curve was filed as active; the % refers to the signal ratio;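 on max response: cells co-treated with a PPAR-delta agonist as stimulator during compound exposure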); conditions: HEK293T PPARd-UAS-bla, beta-lactamase FRET ratio, 18 h; 460 nm channel
# Procedure, shortened: (§1)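 Antagonist-mode qHTS using GeneBLAzer PPAR-delta-UAS-bla HEK293T cells; compound exposure 18 hrs at 37 C over a titration. Ratiometric CCF4 fluorescence at 460/530 nm; concentration-response points fitted to the Hill equation.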
# [24] = biological target: Peroxisome proliferator-activated receptor delta (Homo sapiens) (UniProt Q03181); assay: as above
# Procedure, shortened: as §1
# [25] = biological target: Peroxisome proliferator-activated receptor gamma (Homo sapiens) (UniProt P37231); assay: qHTS assay for small molecule agonists of peroxisome proliferator-activated receptor gamma signaling (AID 588536; active means well fitted curve in the direction sought with a large enough effect in the signal ratio, with a control signal flat, not every such curve was filed as active; the % refers to the signal ratio)
# Peroxisome proliferator-activated receptor gamma (Homo sapiens), sequence (P37231 whole entry, looked up): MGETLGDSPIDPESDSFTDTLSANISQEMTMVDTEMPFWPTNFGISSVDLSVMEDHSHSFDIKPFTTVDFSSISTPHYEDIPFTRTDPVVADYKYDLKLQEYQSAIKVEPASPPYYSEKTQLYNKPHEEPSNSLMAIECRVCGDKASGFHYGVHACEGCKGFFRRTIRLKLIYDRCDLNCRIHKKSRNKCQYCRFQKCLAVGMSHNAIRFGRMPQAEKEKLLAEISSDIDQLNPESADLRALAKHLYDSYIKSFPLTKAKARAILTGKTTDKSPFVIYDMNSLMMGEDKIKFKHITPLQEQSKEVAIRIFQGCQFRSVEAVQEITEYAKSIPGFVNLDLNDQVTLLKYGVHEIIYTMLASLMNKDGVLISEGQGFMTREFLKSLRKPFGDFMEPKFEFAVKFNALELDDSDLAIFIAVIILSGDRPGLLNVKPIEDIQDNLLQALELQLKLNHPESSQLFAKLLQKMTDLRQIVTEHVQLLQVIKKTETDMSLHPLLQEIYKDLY
# Procedure, shortened: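 Cells were plated and held 6–6.5 h at 37 C, then compounds were added as a titration series. After a further 16 h, CCF4 dye was loaded for 2 h at room temperature and emission at 460/530 nm recorded.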
# [26] = biological target: Peroxisome proliferator-activated receptor gamma (Homo sapiens) (UniProt P37231); assay: qHTS assay for small molecule antagonists of peroxisome proliferator-activated receptor gamma signaling (AID 588537; active means well fitted inhibition curve with a large enough effect in the signal ratio, with a control signal flat, not every such curve was filed as active; the % refers to the signal ratio;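 further: reporter cells co-stimulated with 50 nM rosiglitazone agonist during compound treatment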)
# Procedure, shortened: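 Cell-based beta-lactamase assay; GW9662 served as the antagonist control. Stimulation used rosiglitazone, final 50 nM, 16 h, 37 C.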
# [27] = biological target: Vitamin D3 receptor (Homo sapiens) (UniProt P11473); assay: qHTS assay for small molecule antagonists of vitamin D receptor signaling (AID 588541; calls by dose curve;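 further: receptor activated by calcitriol during compound treatment; series mostly up to about 77 µM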)
# Vitamin D3 receptor (Homo sapiens), sequence (P11473 whole entry, looked up): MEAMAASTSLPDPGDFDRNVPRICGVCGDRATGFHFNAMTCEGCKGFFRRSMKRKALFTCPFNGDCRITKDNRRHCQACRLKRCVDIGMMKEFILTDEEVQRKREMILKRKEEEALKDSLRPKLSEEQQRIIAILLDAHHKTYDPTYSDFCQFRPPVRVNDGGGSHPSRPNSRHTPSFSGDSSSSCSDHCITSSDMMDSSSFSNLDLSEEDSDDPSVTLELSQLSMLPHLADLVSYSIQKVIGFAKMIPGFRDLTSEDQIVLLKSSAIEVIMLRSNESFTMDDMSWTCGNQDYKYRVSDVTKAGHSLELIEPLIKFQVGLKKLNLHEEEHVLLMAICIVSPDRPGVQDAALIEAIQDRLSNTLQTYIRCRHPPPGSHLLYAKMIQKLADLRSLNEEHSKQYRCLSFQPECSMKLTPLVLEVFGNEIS
# Procedure, shortened: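 Antagonist-mode beta-lactamase reporter assay: HEK293T VDR-UAS-bla cells were exposed to titrated compound alongside 1-alpha,25-dihydroxyvitamin D3 at 3 nM final for 16 h. Values were normalized to the 50 nM agonist control and DMSO basal, with IC50 and efficacy from Hill equation fits.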
# [28] = qHTS assay for small molecule antagonists of retinoid X receptor alpha signaling (AID 588546; active means well fitted inhibition curve with a large enough effect in the signal ratio, with a control signal flat, not every such curve was filed as active; the % refers to the signal ratio;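 further: cells stimulated with 9-cis-retinoic acid as agonist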); conditions: HEK293T RXRa-UAS-bla, beta-lactamase ratio, antagonist mode; measured here: W530 green channel, cytotoxicity proxy
# Procedure, shortened: (§2)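 Beta-lactamase reporter inhibition, read as CCF4 fluorescence ratio (ex 405, em 460/530 nm) after 2 h at RT. HEK293T UAS-bla cells, 2500/well, were stimulated with 9-cis-RA at 500 or 100 nM final alongside test compound for 18 h at 37 C.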
# [29] = biological target: Retinoic acid receptor RXR-alpha (Homo sapiens) (UniProt P19793); assay: as above; conditions: HEK293T RXRa-UAS-bla, beta-lactamase ratio, antagonist mode
# Retinoic acid receptor RXR-alpha (Homo sapiens), sequence (P19793 whole entry, looked up): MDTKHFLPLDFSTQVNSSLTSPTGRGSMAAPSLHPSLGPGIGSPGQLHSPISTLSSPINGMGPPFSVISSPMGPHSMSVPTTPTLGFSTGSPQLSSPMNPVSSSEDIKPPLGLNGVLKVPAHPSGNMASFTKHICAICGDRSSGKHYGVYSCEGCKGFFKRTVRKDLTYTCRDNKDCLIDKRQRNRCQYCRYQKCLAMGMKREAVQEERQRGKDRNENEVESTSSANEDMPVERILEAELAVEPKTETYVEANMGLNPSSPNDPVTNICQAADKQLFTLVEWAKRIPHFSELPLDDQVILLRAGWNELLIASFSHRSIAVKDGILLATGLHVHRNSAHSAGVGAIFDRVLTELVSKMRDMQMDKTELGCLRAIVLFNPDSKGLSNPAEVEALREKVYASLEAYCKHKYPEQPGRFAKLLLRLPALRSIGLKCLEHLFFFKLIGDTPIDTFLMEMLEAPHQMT
# Procedure, shortened: as §2
# [30] = biological target: Thyroid hormone receptor beta (Homo sapiens) (UniProt P10828); assay: qHTS assay for small molecule antagonists of thyroid hormone receptor beta signaling (AID 588547; active means well fitted inhibition curve with a large enough effect in the signal ratio, with a control signal flat, not every such curve was filed as active; the % refers to the signal ratio;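 further: cells stimulated with 0.4 nM T3 agonist during compound exposure; series mostly up to about 77 µM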); conditions: TR-UAS-bla HEK293, beta-lactamase ratio, antagonist mode, 18 h
# Thyroid hormone receptor beta (Homo sapiens), sequence (P10828 whole entry, looked up): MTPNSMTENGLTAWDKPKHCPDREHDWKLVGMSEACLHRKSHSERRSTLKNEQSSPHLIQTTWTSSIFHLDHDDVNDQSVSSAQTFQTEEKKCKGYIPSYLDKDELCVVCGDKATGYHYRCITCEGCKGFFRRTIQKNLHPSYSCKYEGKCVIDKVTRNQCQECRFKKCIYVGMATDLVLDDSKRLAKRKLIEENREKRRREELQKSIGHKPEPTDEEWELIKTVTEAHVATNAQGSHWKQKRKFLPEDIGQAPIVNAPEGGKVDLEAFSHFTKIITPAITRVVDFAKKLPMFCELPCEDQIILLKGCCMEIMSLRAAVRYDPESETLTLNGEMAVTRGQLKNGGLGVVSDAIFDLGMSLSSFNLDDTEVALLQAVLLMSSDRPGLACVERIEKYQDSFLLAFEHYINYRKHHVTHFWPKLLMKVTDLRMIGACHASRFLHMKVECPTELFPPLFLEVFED
# Procedure, shortened: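 Inhibition of T3-driven (0.4nM final) beta-lactamase reporter activity was measured over 0.59 nM to 92 uM compound after 18 h at 37 C. The cells were GripTite HEK293 TR-UAS-bla in charcoal/dextran-stripped serum, with CCF4 ratio read-out and IC50 from Hill fits.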
# [31] = qHTS assay for environmental chemicals that activate the Aryl hydrocarbon Receptor (AhR) signaling pathway (AID 651777); conditions: 1A2-DRE human hepatoma cells, luciferase, 24 h; activation: stronger effect = higher value; further: nearly all actives have a fitted effect of over 15% in size
# Procedure, shortened: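 Human hepatoma 1A2-DRE cells, stably carrying a dioxin response element and CYP1A2 promoter driving luciferase, were exposed to compounds for 24 hr at 37 C and 5% CO2. Luciferase signal was then read after 30 min One-Glo at room temperature.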
# [32] = biological target: Peroxisome proliferator-activated receptor alpha (Homo sapiens) (UniProt Q07869); assay: qHTS assay for small molecule agonists of the peroxisome proliferator-activated receptor alpha (PPARalpha) signaling pathway (AID 651778); conditions: PathHunter PPARalpha complementation, chemiluminescence, 6 h; max response: stronger effect = higher value
# Peroxisome proliferator-activated receptor alpha (Homo sapiens), sequence (Q07869 whole entry, looked up): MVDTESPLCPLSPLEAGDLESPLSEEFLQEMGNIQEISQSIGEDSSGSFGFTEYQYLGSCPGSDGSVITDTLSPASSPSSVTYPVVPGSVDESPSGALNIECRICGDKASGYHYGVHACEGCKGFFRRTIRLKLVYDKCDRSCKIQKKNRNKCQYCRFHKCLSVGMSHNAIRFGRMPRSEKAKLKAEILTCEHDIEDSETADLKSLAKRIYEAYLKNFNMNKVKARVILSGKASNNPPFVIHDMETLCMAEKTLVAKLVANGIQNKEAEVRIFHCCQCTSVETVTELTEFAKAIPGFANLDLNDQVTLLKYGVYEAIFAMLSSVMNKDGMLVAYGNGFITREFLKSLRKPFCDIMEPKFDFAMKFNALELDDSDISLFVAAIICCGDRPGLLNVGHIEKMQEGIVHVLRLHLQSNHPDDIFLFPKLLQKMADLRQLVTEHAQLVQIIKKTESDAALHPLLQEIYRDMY
# Procedure, shortened: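 Chemiluminescence from complemented enzyme reported PPARalpha activation in cells after 6 hr of compound treatment at 37 C. The detection reagent was incubated for 60 min at room temperature, and compounds were scored as agonists.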
# [33] = biological target: Nuclear receptor ROR-gamma (Homo sapiens) (UniProt P51449); assay: qHTS assay for small molecule antagonists of the retinoid-related orphan receptor gamma (ROR-gamma) signaling pathway (AID 651802)
# Nuclear receptor ROR-gamma (Homo sapiens), sequence (P51449 whole entry, looked up): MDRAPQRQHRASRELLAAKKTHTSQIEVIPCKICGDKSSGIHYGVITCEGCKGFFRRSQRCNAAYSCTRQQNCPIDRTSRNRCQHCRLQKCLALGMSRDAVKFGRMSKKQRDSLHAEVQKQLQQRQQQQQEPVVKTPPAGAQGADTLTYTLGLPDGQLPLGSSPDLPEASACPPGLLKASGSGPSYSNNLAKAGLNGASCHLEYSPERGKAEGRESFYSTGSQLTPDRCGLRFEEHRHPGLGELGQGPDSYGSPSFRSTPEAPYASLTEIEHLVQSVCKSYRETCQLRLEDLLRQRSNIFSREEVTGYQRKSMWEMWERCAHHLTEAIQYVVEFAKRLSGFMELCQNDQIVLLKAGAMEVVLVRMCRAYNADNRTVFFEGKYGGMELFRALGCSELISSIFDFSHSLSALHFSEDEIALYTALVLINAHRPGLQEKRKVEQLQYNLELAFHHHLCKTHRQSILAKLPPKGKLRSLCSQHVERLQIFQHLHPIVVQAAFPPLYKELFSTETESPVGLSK
# Procedure, shortened: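 Doxycycline-induced reporter activity in engineered CHO cells (TET-inducible ROR, RORE-LUC) was measured by luminescence after 16hr compound exposure at 37C.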
# [34] = qHTS assay for small molecule agonists of the antioxidant response element (ARE) signaling pathway measured by Nrf2-dependant transcriptional activity - cell viability counter screen (AID 720653; active means well fitted curve in the direction sought with a large enough effect in the repeat runs; an effect the other way counts as inactive or inconclusive); conditions: ARE-bla HepG2 viability, CellTiter-Glo ATP luminescence, 16 h; max response: stronger effect = lower value
# Procedure, shortened: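 Cytotoxicity counter screen: intracellular ATP quantified by CellTiter-Glo luminescence in the same ARE-bla HepG2 plates, after 16 h compound exposure and a 2 h beta-lactamase substrate step.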
# [35] = qHTS assay for cell viability of HEK293 cells (AID 743288); conditions: ATP luminescence (CellTiter-Glo), 18 h; max response: stronger effect = lower value; further: nearly all actives have a fitted effect of over 50% in size
# Procedure, shortened: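 Quantitative high-throughput screen: compounds were pinned onto parental HEK293 cells (2,000 per well) after a minimum 5 h settling at 37 C, incubated 18 h at 37 C, and intracellular ATP measured by luciferase luminescence.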
# [36] = qHTS assay for cell viability of the p53RE-bla HCT-116 cell line (AID 743292); further: nearly all actives have a fitted effect of over 55% in size
# Procedure, shortened: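 CellSensor p53RE-bla HCT-116 cells, 4,000/well, preincubated 5 h at 37 C, then exposed to compounds in DMSO for 16 h at 37 C. Viability read as CellTiter-Glo luminescence (intracellular ATP) after 30 min at room temperature.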
# [37] = biological target: Nuclear receptor subfamily 1 group I member 2 (Rattus norvegicus) (UniProt Q9R1A7); assay: qHTS assay for small molecule activators of the rat pregnane X receptor (rPXR) signaling pathway (AID 651751; call rule not given here); conditions: rPXR reporter cells, luciferase (One-Glo), 24 h
# Nuclear receptor subfamily 1 group I member 2 (Rattus norvegicus), sequence (Q9R1A7 whole entry, looked up): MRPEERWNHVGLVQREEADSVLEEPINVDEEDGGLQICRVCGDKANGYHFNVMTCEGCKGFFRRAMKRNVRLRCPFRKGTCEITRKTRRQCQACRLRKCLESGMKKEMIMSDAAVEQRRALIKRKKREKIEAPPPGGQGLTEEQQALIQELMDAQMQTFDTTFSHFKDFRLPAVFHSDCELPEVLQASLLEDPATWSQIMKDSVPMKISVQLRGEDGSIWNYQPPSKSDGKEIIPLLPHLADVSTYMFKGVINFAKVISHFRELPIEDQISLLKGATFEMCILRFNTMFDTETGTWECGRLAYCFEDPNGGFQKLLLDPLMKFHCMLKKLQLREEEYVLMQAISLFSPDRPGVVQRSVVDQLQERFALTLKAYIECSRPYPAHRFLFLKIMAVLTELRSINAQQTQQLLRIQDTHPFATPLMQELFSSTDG
# [38] = qHTS assay for small molecule activators of the human pregnane X receptor (PXR) signaling pathway (AID 720659; call rule not given here)
smiles,measurement,setting,value
CN(C)c1ccc(C2(c3ccc(N(C)C)cc3)OC(=O)c3cc(N(C)C)ccc32)cc1,Potency,[1],inactive
same,Potency,[2],inactive
same,Potency,[3],inactive
same,Potency,[4],inactive
same,Potency,[5],inactive
same,Potency,[6],inactive
same,Potency,[7],inactive
same,Potency,[8],inactive
same,Potency,[9],inactive
same,Potency,[10],inactive
same,Potency,[11],inactive
same,Potency,[12],inactive
same,Potency,[13],inactive
same,Potency,[14],inactive
same,Potency,[15],inactive
same,Potency,[16],inactive
same,Potency,[17],inactive
same,Potency,[18],inactive
same,Potency,[19],inactive
same,Potency,[20],inactive
same,activation,[21],19.5% (inactive)
same,outcome,[22],inactive
same,max response,[23],-30.7%
same,outcome,[24],inactive
same,outcome,[25],inactive
same,Potency,[26],inactive
same,Potency,[27],inactive
same,max response,[28],-30.3%
same,max response,[29],32.7% (inactive)
same,activity change % (negative = inhibition),[30],12.5% (inactive)
same,activation,[31],-0.148% (inactive)
same,max response,[32],-2.57% (inactive)
same,Potency,[33],inactive
same,max response,[34],7.4% (inactive)
same,max response,[35],-3.92% (inactive)
same,Potency,[36],inactive
same,max response,[37],-2.55% (inactive)
same,outcome,[38],inactive
